High-throughput results from PubChem.
Compounds with a hit are over-represented: about 19% of the library has one in this group of screens.
HT1080 IDH1KD tx = qHTS for induction of synthetic lethality in tumor cells producing 2HG: qHTS for the HT-1080-IDH1KD cell line. HT-1080 IDH1 knockdown viability, ATP luminescence, 48 h. Potency, µM (highest dose often 46.1 µM), without a hit: at the highest dose activity, negative = toxicity, most hits filed as cytotoxic. 360,000 tested, 2% active;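 also: potency is read from the fitted curve at half-maximal effect; 0% = DMSO wells and -100% = cell-free medium wells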
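Viability of IDH1-knockdown HT-1080 fibrosarcoma cells was assessed by CellTiter-Glo after 48 h at 37 °C with titrated compound; concentration-effect curves were classified by fit quality and response size.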
HT1080-NT tox = qHTS for induction of synthetic lethality in tumor cells producing 2HG: qHTS for the HT-1080-NT fibrosarcoma cell line | HT-1080-NT fibrosarcoma viability, CellTiter-Glo ATP luminescence, 48 h | Potency, µM (highest dose often 46.1 µM), without a hit: at the highest dose activity, negative = less viability, most hits filed as cytotoxic | 360,000 tested, 1.6% active | AID 686970, 2013;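 also: NT is the 2HG producing partner of a matched IDH1 knockdown line; potency is read from the fitted curve at half-maximal effect; 0% = DMSO-treated cells and -100% = media-only wells without cells; nearly all actives have a fitted effect of over 55% in size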
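Viability by CellTiter-Glo luminescence after 48 h compound exposure at 37C of HT-1080-NT cells (750/well, RPMI, 5% FBS). % activity scaled between DMSO wells and medium-only wells, then curve-fitted and categorized by curve class.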
IL-1B inflam inh = qHTS for Inhibitors of Inflammasome Signaling: IL-1-beta AlphaLISA Primary Screen; THP-1 LPS/ATP IL-1B secretion, AlphaLISA, 16 h; stronger effect = lower value; activity change, % at 57.5 µM; 360,000 tested, 4.7% active; AID 743279, 2014; in the data active = activity change below about -50%; inconclusive = mostly about -30% to -49%
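Secreted IL-1B measured by AlphaLISA bead assay after 16 h compound exposure of THP-1 cells; compounds (final up to 57.5 uM) added 1 h before LPS (250 ng/mL) and ATP (1.25 mM) stimulation; lower signal means less secretion.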
TDP1 cell noCPT = qHTS for Inhibitors of human tyrosyl-DNA phosphodiesterase 1 (TDP1): qHTS in cells in absence of CPT; 420,000 tested, 15% active; AID 686978, 2013; DT40 Tdp1-/- hTDP1 cells, no CPT, ATP luminescence, 48 h; Potency, µM (top dose mostly 46.2 µM), for inactives: at the highest dose activity change, negative = growth inhibition, actives largely listed as inhibitors; also: potency is read from the fitted curve at half-maximal effect; nearly all actives have a fitted effect of over 55% in size
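A cellular qHTS used chicken DT40 cells lacking endogenous Tdp1 but carrying stably transfected human TDP1. Compounds were applied without camptothecin, and cell growth kinetics were judged by ATP-dependent luminescence after ≥48 hr.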
TDP1 cell CPT = qHTS for Inhibitors of human tyrosyl-DNA phosphodiesterase 1 (TDP1): qHTS in cells in presence of CPT. chicken DT40 Tdp1-/-;hTDP1 cells + 20 nM CPT, ATP luminescence, 48 h. Potency, µM (highest dose often 46.2 µM), inactives show at the highest dose activity change, negative = growth inhibition, hits mostly inhibitors. 420,000 tested, 12% active. AID 686979, 2013; also: potency is read from the fitted curve at half-maximal effect; nearly all actives have a fitted effect of over 55% in size
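Chicken DT40 Tdp1-/- cells stably complemented with human TDP1 were seeded at 400 cells/well in medium containing 20 nM camptothecin, exposed to pin-transferred compounds, and grown at 37 °C for at least 48 hr. Viability was read as ATP luminescence.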
* = called active by the depositor; ? = inconclusive; / = no result shown; [ ] = another dose, or the depositor's remark. Unless noted, calls follow the shape of the dose curve; as a rule, active = well fitted curve in the direction sought with a large enough effect; inconclusive = small, poorly fitted or top-dose-only effect, or another doubt; inactive = no such curve, though single readings can be large; an effect the other way counts as inactive or inconclusive. Unless noted, % is scaled to controls: 0 for no effect and ±100 for the full control effect.

SMILES	HT1080 IDH1KD tx	HT1080-NT tox	IL-1B inflam inh	TDP1 cell noCPT	TDP1 cell CPT
COc1ccc(-n2cc(C(=O)c3cc(Cl)ccc3O)cc(C#N)c2=O)cc1	-25.4%	-25.2%	0.5	?	0.0%
CC(=O)Nc1c(C)nn(-c2ccccc2)c1N1CCC(C(=O)Nc2ccc(F)cc2Cl)CC1	/	/	/	-27.8%	-14.7%
Cc1ccccc1Cn1cc(NC(=O)CCCn2nc([N+](=O)[O-])cc2C)cn1	10.5%	8.2%	7.7	-3.0%	4.4%
O=C(Nc1cccc(F)c1)/C(=C\c1ccco1)NC(=O)c1ccco1	1.3%	-3.2%	-7.0	4.0%	-14.2%
N#CCC(=O)Nc1ccc(C(=O)Nc2cccc(S(N)(=O)=O)c2)cc1	-0.4%	-3.1%	21.9	-3.7%	-4.6%
Cn1cnnc1SCC(=O)N1CCN(C(=O)c2ccco2)CC1	21.8%	18.9%	0.0	-0.7%	23.4%
Cn1ccnc1SCC(=O)N1CCc2ccccc21	15.4%	0.0%	-2.9	16.1%	2.3%
O=C(c1ccccc1)c1ccc(-c2ccc(O)cc2)cc1	?	18.4µM*	-80.5*	-27.0%	-1.2%
COc1ccc(C(c2nnnn2C(C)(C)C)N2CCN(C/C=C/c3ccccc3)CC2)cc1 (stereo not given)	13.0%	24.5%	-16.3	?	?
Cc1ccc(NC(=O)CCn2cnc3ccccc3c2=O)cc1Cl	-13.5%	-12.3%	-7.6	-5.9%	-16.2%
CCn1cc(CNC(=O)c2ccc3nc(Cc4ccccc4F)oc3c2)cn1	-12.8%	-24.6%	?	11.6µM*	11.6µM*
COc1ccccc1C1CN(Cc2cnn(C)c2)Cc2ccccc2O1 (stereo not given)	/	/	/	-23.1%	16.5%[9.04 µM]
CN1CCN(c2nc(-c3ccccc3)nc(-c3ccccc3)c2C#N)CC1	-1.8%	-4.4%	-96.1*	?	?
C[C@H](CO)N1C[C@H](C)[C@@H](CN(C)Cc2ccc(Cl)c(Cl)c2)Oc2c(NC(=O)Cc3ccccc3)cccc2C1=O	?	-28.4%	?	14.6µM*	?
COc1ccc(C2CC(c3cccc(C)c3)n3nc(N)nc3N2)cc1 (stereo not given)	-5.1%	13.7%	-11.1	-2.9%	?
COc1cc(C2CC(=O)Oc3cc4c(cc32)OCO4)cc(OC)c1OC (stereo not given)	-0.9%	-3.0%	15.2	-6.9%	-22.2%
Cc1cccc(NC(=O)CN2CCN(C(=O)c3cccc(-n4cnnn4)c3)CC2)c1C	-9.1%	-4.4%	-11.4	-19.9%	?
CN(C(=O)c1ccc(-c2nn(C)c(=O)c3ccccc23)cc1)c1ccccc1	-9.8%	-6.3%	47.3	16.4µM*	?
CCCOc1ccc(C(O)(CCN2CCCCC2)c2ccccc2OC)cc1 (stereo not given)	?	?	-27.0	14.6µM*	18.4µM*
N/C(Cc1ccc(Cl)cc1)=N\OC(=O)c1ccccc1	?	?	-19.8	?	?
CCOc1ccc(CNC(=O)C2CCCN(S(=O)(=O)N(C)c3ccc(F)cc3)C2)cc1OC (stereo not given)	/	/	/	13µM*	14.6µM*
Cc1ccc(NC(=O)CCn2c(=O)c3cccn3c3ccccc32)cc1C	-11.8%	-22.0%	61.4	18.4µM*	?
CC1(C(=O)NCCc2ccccc2)Cc2c(-c3ccccc3)ccnc2O1 (stereo not given)	?	-19.3%	-59.1*	?	20.6µM*
